According to PubChem BioAssay AID1159580 (chemical genetic matrix, 2015):
Values joined by “and” are separate entries in the source; they are usually repeats but may differ in a detail not shown here. Equal values may be shown once. About 2,000 (36%) of roughly 5,500 compounds were called active. Inconclusive results (about 18%) are left out. Cut-off read from the data, not from the text of the source: active = normalized growth mostly below about 0.91 (no sharp cut-off); inconclusive = no clear call, values can overlap the other calls; inactive = mostly above about 0.92. The list shows a part of the results.

Experiment: chemical genetic growth profiling, strain panel (AID 1159580);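 note: tested at 20 µM; growth read once vehicle control cultures reached saturation at 30 °C; 1 = growth at the plate median or of vehicle wells; lower values mean less growth of the strain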
Conditions: S. cerevisiae deletion strains, growth OD

Measured: normalized growth

COc1cc(OC)c2c(c1)O[C@H](c1ccc(OC)c(OC)c1)[C@@H](O)C2
inactive: locus YAL021C, strain ccr4, stronger effect = lower value 1.01 | locus YAL026C, strain drs2, stronger effect = lower value 0.961 | locus YAL030W, strain snc1, stronger effect = lower value 0.998 | locus YBL061C, strain skt5, stronger effect = lower value 0.989 | locus YBR009C, strain hhf1, stronger effect = lower value 1 | locus YBR021W, strain FUR4, stronger effect = lower value 1.06 | locus YBR023C, strain chs3, stronger effect = lower value 1 | locus YBR171W, strain sec66, stronger effect = lower value 0.971 | locus YBR229C, strain ROT2, stronger effect = lower value 1.01 | locus YBR231C, strain swc5, stronger effect = lower value 0.981 | locus YBR279W, strain paf1, stronger effect = lower value 1 | locus YCL011C, strain gbp2, stronger effect = lower value 0.986 | locus YCL016C, strain dcc1, stronger effect = lower value 1.02 | locus YCL029C, strain bik1, stronger effect = lower value 1.02 | locus YCL061C, strain MRC1, stronger effect = lower value 0.996 | locus YCL069W, strain vba3, stronger effect = lower value 0.968 | locus YCR088W, strain abp1, stronger effect = lower value 0.984 | locus YDL005C, strain med2, stronger effect = lower value 0.985 | locus YDL035C, strain GPR1, stronger effect = lower value 1.04 | locus YDL040C, strain nat1, stronger effect = lower value 0.992 | locus YDL074C, strain BRE1, stronger effect = lower value 1.11 | locus YDL101C, strain DUN1, stronger effect = lower value 1.02 | locus YDL134C, strain PPH21, stronger effect = lower value 1.09 | locus YDL185W, strain tfp1, stronger effect = lower value 1.03 | locus YDL192W, strain arf1, stronger effect = lower value 1 | locus YDR001C, strain nth1, stronger effect = lower value 0.989 | locus YDR069C, strain doa4, stronger effect = lower value 0.976 | locus YDR101C, strain arx1, stronger effect = lower value 0.99 | locus YDR137W, strain rgp1, stronger effect = lower value 0.949 | locus YDR159W, strain sac3, stronger effect = lower value 0.95 | locus YDR162C, strain NBP2, stronger effect = lower value 1.03 | locus YDR195W, strain ref2 0.976 | locus YDR297W, strain sur2, stronger effect = lower value 0.988 | locus YDR318W, strain mcm21, stronger effect = lower value 1.01 | locus YDR334W, strain swr1, stronger effect = lower value 0.977 | locus YDR335W, strain msn5, stronger effect = lower value 0.983 | locus YDR388W, stronger effect = lower value 1.03 | locus YDR392W, strain spt3, stronger effect = lower value 0.909 | locus YDR502C, strain sam2, stronger effect = lower value 1.02 | locus YEL003W, strain gim4, stronger effect = lower value 0.984 | locus YEL037C, strain rad23, stronger effect = lower value 0.985 | locus YEL061C, strain CIN8 (second series), stronger effect = lower value 0.976 | locus YER015W, strain faa2, stronger effect = lower value 1.01 | locus YER016W, strain bim1, stronger effect = lower value 0.992 | locus YER110C, stronger effect = lower value 0.998 | locus YER111C, strain swi4, stronger effect = lower value 0.994 | locus YER155C, strain BEM2 (second series), stronger effect = lower value 0.947 | locus YER155C, strain BEM2, stronger effect = lower value 1.01 | locus YER167W, strain BCK2, stronger effect = lower value 1.01 | locus YFR010W, strain ubp6, stronger effect = lower value 0.956 | locus YGL078C, strain dbp3, stronger effect = lower value 1.02 | locus YGL086W, strain mad1, stronger effect = lower value 1 | locus YGL167C, strain pmr1, stronger effect = lower value 1 | locus YGL173C, strain kem1, stronger effect = lower value 0.983 | locus YGL227W, strain vid30, stronger effect = lower value 0.982 | locus YGL240W, strain doc1, stronger effect = lower value 1 | locus YGL248W, strain PDE1, stronger effect = lower value 1.05 | locus YGL253W, strain hxk2, stronger effect = lower value 0.939 | locus YGR135W, strain pre9, stronger effect = lower value 1.05 | locus YGR252W, strain gcn5, stronger effect = lower value 1.08 | locus YHR013C, strain ard1, stronger effect = lower value 1.01 | locus YHR027C, strain rpn1, stronger effect = lower value 0.983 | locus YHR030C, strain SLT2, stronger effect = lower value 0.996 | locus YHR079C, strain IRE1 (second series), stronger effect = lower value 1.02 | locus YHR079C, strain IRE1, stronger effect = lower value 0.992 | locus YHR094C, strain hxt1, stronger effect = lower value 1.04 | locus YHR129C, strain ARP1, stronger effect = lower value 1.02 | locus YHR142W, strain chs7, stronger effect = lower value 0.993 | locus YHR200W, strain rpn10, stronger effect = lower value 1.02 | locus YIL066C, strain RNR3, stronger effect = lower value 1.03 | locus YIL073C, strain SPO22, stronger effect = lower value 1.09 | locus YIL125W, strain kgd1, stronger effect = lower value 0.99 | locus YIR030C, strain dcg1, stronger effect = lower value 1.01 | locus YJL092W, strain hpr5, stronger effect = lower value 0.985 | locus YJL095W, strain BCK1 (second series), stronger effect = lower value 0.971 | locus YJL095W, strain BCK1, stronger effect = lower value 1.1 and 0.993 | locus YJL115W, strain asf1, stronger effect = lower value 0.994 | locus YJL129C, strain trk1, stronger effect = lower value 0.965 | locus YJL134W, strain LCB3, stronger effect = lower value 1.01 | locus YJL154C, strain vps35, stronger effect = lower value 0.983 | locus YJL164C, strain tpk1, stronger effect = lower value 1.02 | locus YJL166W, strain qcr8, stronger effect = lower value 0.984 | locus YJL168C, strain set2, stronger effect = lower value 1.01 | locus YJL187C, strain SWE1 (second series), stronger effect = lower value 1.03 | locus YJL187C, strain SWE1, stronger effect = lower value 0.988 | locus YJR043C, strain POL32, stronger effect = lower value 1.04 | locus YJR066W, strain TOR1, stronger effect = lower value 0.941 | locus YKL009W, strain mrt4, stronger effect = lower value 1.05 | locus YKL068W, stronger effect = lower value 1.01 | locus YKL085W, strain MDH1 (second series), stronger effect = lower value 1.02 | locus YKL085W, strain MDH1, stronger effect = lower value 1.02 | locus YKL160W, strain elf1, stronger effect = lower value 1.02 | locus YKL190W, strain CNB1, stronger effect = lower value 1.01 | locus YKR001C, strain vps1, stronger effect = lower value 1.04 | locus YKR026C, strain gcn3, stronger effect = lower value 0.975 | locus YKR091W, strain srl3, stronger effect = lower value 0.996 | locus YLL001W, strain dnm1, stronger effect = lower value 0.972 | locus YLL026W, stronger effect = lower value 0.996 | locus YLL041C, strain sdh2, stronger effect = lower value 0.993 | locus YLR027C, strain aat2, stronger effect = lower value 0.994 | locus YLR039C, strain RIC1, stronger effect = lower value 1.15 | locus YLR058C, strain SHM2, stronger effect = lower value 1.02 | locus YLR102C, strain apc9, stronger effect = lower value 1.01 | locus YLR113W, strain HOG1, stronger effect = lower value 0.971 | locus YLR221C, strain rsa3, stronger effect = lower value 0.953 | locus YLR258W, strain gsy2, stronger effect = lower value 0.99 | locus YLR262C, strain YPT6 (second series), stronger effect = lower value 0.956 | locus YLR268W, strain sec22, stronger effect = lower value 1.02 | locus YLR320W, strain mms22, stronger effect = lower value 0.979 | locus YLR330W, strain CHS5, stronger effect = lower value 1.03 | locus YLR342W, strain FKS1, stronger effect = lower value 0.997 | locus YLR357W, strain rsc2, stronger effect = lower value 0.989 | locus YLR370C, strain arc18, stronger effect = lower value 0.97 | locus YLR371W, strain rom2, stronger effect = lower value 1.05 | locus YLR384C, strain iki3, stronger effect = lower value 1.01 | locus YLR418C, strain cdc73, stronger effect = lower value 1.09 | locus YML016C, strain PPZ1, stronger effect = lower value 1.01 | locus YML032C, strain rad52, stronger effect = lower value 1.01 | locus YML120C, strain ndi1, stronger effect = lower value 1.01 | locus YML124C, strain tub3, stronger effect = lower value 1 | locus YMR058W, strain fet3, stronger effect = lower value 0.981 | locus YMR078C, strain ctf18, stronger effect = lower value 1.03 | locus YMR125W, strain sto1, stronger effect = lower value 0.982 | locus YMR129W, stronger effect = lower value 0.999 | locus YMR205C, strain PFK2, stronger effect = lower value 1.03 | locus YMR223W, strain ubp8, stronger effect = lower value 1.01 | locus YMR231W, strain pep5, stronger effect = lower value 0.973 | locus YMR263W, strain SAP30, stronger effect = lower value 1.01 | locus YMR307W, strain GAS1, stronger effect = lower value 1.22 | locus YNL067W, strain RPL9B, stronger effect = lower value 1.02 | locus YNL071W, strain lat1, stronger effect = lower value 0.989 | locus YNL153C, strain GIM3, stronger effect = lower value 1.03 | locus YNL183C, strain NPR1, stronger effect = lower value 0.931 | locus YNL209W, strain ssb2, stronger effect = lower value 1.01 | locus YNL233W, strain BNI4, stronger effect = lower value 1.07 | locus YNL248C, strain rpa49, stronger effect = lower value 0.968 | locus YNL250W, strain rad50, stronger effect = lower value 1.03 | locus YNL271C, strain bni1, stronger effect = lower value 1.01 | locus YNL298W, strain CLA4, stronger effect = lower value 1.03 | locus YNL307C, strain MCK1, stronger effect = lower value 1.03 | locus YNL322C, strain KRE1 (second series), stronger effect = lower value 1.01 | locus YNR049C, strain mso1, stronger effect = lower value 0.988 | locus YNR052C, strain pop2, stronger effect = lower value 1.04 | locus YOL006C, strain TOP1, stronger effect = lower value 1.3 | locus YOL012C, strain htz1 1.07 | locus YOL147C, strain pex11, stronger effect = lower value 1.01 | locus YOR001W, strain rrp6, stronger effect = lower value 0.925 | locus YOR061W, strain CKA2, stronger effect = lower value 1.02 | locus YOR069W, strain VPS5, stronger effect = lower value 1.01 | locus YOR070C, strain gyp1, stronger effect = lower value 1.01 | locus YOR080W, strain dia2, stronger effect = lower value 0.971 | locus YOR083W, strain WHI5, stronger effect = lower value 1.03 | locus YOR106W, strain vam3, stronger effect = lower value 1.03 | locus YOR136W, strain idh2, stronger effect = lower value 1.01 | locus YOR144C, strain elg1, stronger effect = lower value 1 | locus YOR184W, strain ser1, stronger effect = lower value 1 | locus YOR231W, strain MKK1, stronger effect = lower value 1 | locus YOR265W, strain rbl2, stronger effect = lower value 0.988 | locus YOR270C, strain vph1, stronger effect = lower value 0.969 | locus YOR290C, strain snf2, stronger effect = lower value 0.994 | locus YOR316C, strain cot1, stronger effect = lower value 1.03 | locus YPL051W, strain arl3, stronger effect = lower value 0.985 | locus YPL078C, strain atp4, stronger effect = lower value 1.03 | locus YPL106C, strain sse1, stronger effect = lower value 1.05 | locus YPL240C, strain hsp82, stronger effect = lower value 0.992 | locus YPL256C, strain CLN2, stronger effect = lower value 0.958 | locus YPR119W, strain clb2, stronger effect = lower value 0.999 | locus YPR141C, strain kar3, stronger effect = lower value 1.01 | locus YPR163C, strain tif3, stronger effect = lower value 1.01 | locus YPR167C, strain met16, stronger effect = lower value 1.03 | strain wtn01, stronger effect = lower value 0.997
